Assay outcomes from PubChem.
The list is not random: actives were taken first. Their share in the collection is about 0.44%.
YopH inh: YopH (Yersinia) phosphatase inhibition; inhibition, % (test concentration not listed); AID 898; fluorescence Ex485/Em525; hit rate 0.16% among 140,000; in the data active = inhibition above about 50%
RmlCD inh mix: inhibitors of RmlC and RmlD coupled enzymes | RmlC/RmlD coupled enzyme inhibition, 384-well mixture HTS | inhibition, % at 5.5 µM | hit rate 0.39% among 110,000; in the data active = inhibition above about 30%, passing the limit was not always enough
Numbers without * were called inactive.

Results for CCO[C@H]1OC(C(N)=O)=C[C@@H](C(C)(C)C)[C@@H]1CCCO ?
RmlCD inh mix: -10.5

What do the screens show for `O=C(NC(Cc1c[nH]c2ccccc12)c1nnc2n1CCCCC2)c1ccccc1` (centres undefined)?
YopH inh: -22.0; RmlCD inh mix: 10.7

How did O=C(COC(=O)c1ccc([N+](=O)[O-])s1)Nc1ccccc1 do in these assays?
YopH inh: 50.5*

How did CCCCNC(=S)Nc1ccc(-c2nc3ccc(C)cc3s2)cc1 do in these assays?
YopH inh: -12.4

What do the screens show for `COC(=O)Cc1ccc(NC(=S)NN2CCOCC2)cc1`?
YopH inh: -11.2

Results for COCCn1c(SCC(=O)Nc2ccc(NC(=O)c3ccco3)c(OC)c2)nc2ccccc2c1=O ?
YopH inh: 5.8; RmlCD inh mix: -12.0

Results for Cc1oc2c(c1C(=O)c1ccc(Cl)cc1)C(=O)C(=O)c1ccccc1-2 ?
YopH inh: 5.5

How did CC(C)=CC(O)C/C(C)=C/COc1ccc2ccc(=O)oc2c1 (centres undefined) do in these assays?
RmlCD inh mix: 6.2

How did COc1ccccc1NC(=O)N1CCC(C(=O)c2ccc(F)cc2)CC1 do in these assays?
YopH inh: 56.0*; RmlCD inh mix: -11.3

What do the screens show for `Cc1cc(=O)[nH]c2c(C)c(Cl)ccc12`?
YopH inh: -8.9; RmlCD inh mix: -9.5

How did CN(C)S(=O)(=O)c1ccc(S(=O)(=O)Nc2ccc3c(c2)oc2ccccc23)cc1 do in these assays?
YopH inh: 6.3; RmlCD inh mix: 6.3

How did COc1ccc2c(c1)CCc1cc(C(=O)N3CCN(c4ccc(N5CCOCC5)nn4)CC3)sc1-2 do in these assays?
YopH inh: 76.3*

How did COC(C[C@@H]1O[C@H]1[C@H](O)[C@@H](C)OCc1ccccc1)OC do in these assays?
RmlCD inh mix: 7.3

What do the screens show for `CCn1c(SCC(=O)Nc2ccc(NC(=O)c3ccco3)c(OC)c2)nc2ccccc2c1=O`?
YopH inh: -23.4; RmlCD inh mix: 95.0*

Results for Cc1cccn2c(=O)c(C=Nc3ccccc3)c(NCCO)nc12 ?
YopH inh: -46.0; RmlCD inh mix: 36.6*

What do the screens show for `O=C(Nc1nnc(C(F)(F)F)s1)c1ccc(N2C(=O)C3C4C=CC(C4)C3C2=O)cc1` (centres undefined)?
YopH inh: 97.6*; RmlCD inh mix: -8.6

What do the screens show for `COCCCNC(=O)C1CCCN(C(=O)Nc2ccc(OC)cc2)C1` (centres undefined)?
YopH inh: 53.3*; RmlCD inh mix: 2.3

Results for CC(=O)[C@H]1[C@@H]2C(=O)N(c3cccc(Cl)c3)C(=O)[C@@H]2[C@H]2c3ccccc3C=CN21 ?
YopH inh: 67.0*; RmlCD inh mix: 3.4

Results for C#Cc1ccc([C@@H]2C=C(C(=O)OCC=C)O[C@H](OCc3ccc(CO)cc3)C2)cc1 ?
RmlCD inh mix: -12.0

How did COC(=O)c1ccc(NC(=O)C2C3CCC(C3)C2C(=O)O)cc1 (centres undefined) do in these assays?
YopH inh: -29.3; RmlCD inh mix: 4.5

Results for Cc1cc(/C=C(\C#N)C(=O)OCC(=O)NC(=O)NC(C)(C)C)c(C)n1CCC(C)C ?
YopH inh: 4.7; RmlCD inh mix: 2.4

How did CCOC(=O)N1CCC(NC(=O)c2ccc3c(c2)N(C)CCS3)CC1 do in these assays?
YopH inh: -2.1; RmlCD inh mix: 61.4*

How did CCOC(=O)N1CCC(N2C(=O)c3ccccc3C2Nc2ccc3c(c2)OCCO3)CC1 (centres undefined) do in these assays?
YopH inh: -38.5; RmlCD inh mix: -11.2

What do the screens show for `CCOc1ccccc1Oc1c(C)oc2cc(OC(=O)c3ccco3)ccc2c1=O`?
YopH inh: -19.7; RmlCD inh mix: 22.8

What do the screens show for `O=C(CCCC(=O)OCC(Cl)=C(Cl)Cl)Nc1ccc(F)cc1`?
YopH inh: -15.3

Results for COc1cc(CCCN2C(N)=NC[C@H]2Cc2ccc(O)cc2)cc(OC)c1OC ?
RmlCD inh mix: -0.5

How did COc1ccc(-c2nc3ccccn3c2/N=C/c2ccc(OC)c(OC)c2)cc1O do in these assays?
YopH inh: -12.8

What do the screens show for `O=C(c1ccc(Cl)cc1)[C@@H]1[C@@H]2C(=O)N(c3ccc(Cl)cc3)C(=O)[C@@H]2C2c3ccccc3C=NN21` (some centres undefined)?
YopH inh: -13.8

What do the screens show for `Cc1ccc(C(=O)c2c(C)oc3c2C(=O)C(=O)c2ccccc2-3)cc1`?
YopH inh: 68.8*; RmlCD inh mix: -17.1

Results for COc1ccc(Cl)cc1CN1CCN(c2nc(C)cc(C)c2C#N)CC1 ?
YopH inh: -47.3; RmlCD inh mix: 4.8

How did O=C(O)c1ccc2c(c1)-c1nc3ccccc3n1C2=O do in these assays?
YopH inh: -17.4; RmlCD inh mix: 121.8*

Results for Cc1ccc(-c2cc(C(=O)Nc3cc(C)ccc3C)[nH]n2)c(O)c1 ?
YopH inh: -21.0; RmlCD inh mix: -12.4

Results for Nc1nnc2c(n1)CCCC2 ?
YopH inh: 51.8*; RmlCD inh mix: -5.7

How did CCCCCCc1cc2cc(C(=O)Nc3ccccc3OC)c(=O)oc2cc1O do in these assays?
YopH inh: -24.0

What do the screens show for `COc1ccc(C2C=C(c3ccccc3)Nc3nc(NC(C)=O)nn32)cc1` (centres undefined)?
YopH inh: -16.6; RmlCD inh mix: 40.5*

What do the screens show for `CCn1c2ccccc2n2c(=O)c(=O)n(CC(=O)Nc3ccc(C(C)C)cc3)nc12`?
YopH inh: -18.7

Results for CCCCC1=CC2=CC(=O)C(C)(OC(=O)CC)C(=O)C2=CN1CCCCO (centres undefined) ?
RmlCD inh mix: 8.9

How did Nc1ccc2c(c1)Cc1ccccc1-2 do in these assays?
YopH inh: -23.0

What do the screens show for `O=C1C(=O)c2ccc(-c3ccccc3)cc2-c2ccccc21`?
YopH inh: 76.7*; RmlCD inh mix: -8.3

Results for O=C(O)C1OC(Oc2cc3oc(-c4ccccc4)cc(=O)c3c(O)c2O)C(O)C(O)C1O (centres undefined) ?
YopH inh: 53.2*; RmlCD inh mix: -12.0

How did COC(=O)c1ccc(/C(O)=C(\C#N)c2nc3ccccc3s2)cc1 do in these assays?
YopH inh: -30.3; RmlCD inh mix: 3.8

What do the screens show for `CC(C(=O)N1CCCc2c1c(=O)oc1ccc(O)cc21)N1CCc2ccccc2C1` (centres undefined)?
YopH inh: 52.5*; RmlCD inh mix: 9.4

How did O=c1[nH]c(Nc2ccccc2Cl)cc2ccccc12 do in these assays?
RmlCD inh mix: -1.8

How did O=C(O)c1ccccc1NCN1C(=O)C2CC=C(Cl)CC2C1=O (centres undefined) do in these assays?
YopH inh: -46.7; RmlCD inh mix: 37.4*

How did CC(C)CC(NC(=O)C(COC(C)(C)C)NC(=O)C(Cc1ccc(O)cc1)NC(=O)C(CO)NC(=O)C(Cc1c[nH]c2ccccc12)NC(=O)C(Cc1cnc[nH]1)NC(=O)C1CCC(=O)N1)C(=O)N[C@@H](CCCN=C(N)N)C(=O)N1CCCC1C(=O)NNC(N)=O (some centres undefined) do in these assays?
RmlCD inh mix: -8.6

What do the screens show for `N#Cc1cc2c(nc1SCC(N)=O)CCCCC2`?
YopH inh: -5.3; RmlCD inh mix: -8.1

Results for Nc1ccc2c(c1)C(=O)C(=O)c1ccccc1-2 ?
YopH inh: 100.9*; RmlCD inh mix: 1.1

Results for CCOc1ccc(S(=O)(=O)Nc2ccc(O)c(Sc3ncn[nH]3)c2)cc1 ?
YopH inh: -24.5

What do the screens show for `CCOC(=O)C1(CC/C(C)=N\NC(N)=O)CC(C)(C)OC1=O` (centres undefined)?
YopH inh: -12.1

How did O=C(O)C1=C[C@H](c2ccc(Br)cc2)C[C@H](OCc2ccc(CO)cc2)O1 do in these assays?
RmlCD inh mix: -6.6

How did CCCCN(CCCC)C(=O)c1ccccc1NC(=O)CN1C(=O)c2ccccc2C1=O do in these assays?
YopH inh: -12.9; RmlCD inh mix: 3.9
